In PubChem BioAssay (NCI):
The panel holds about 83,000 compounds, 20% with a hit somewhere; the sample as a whole holds those more often.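 Activity criterion: percent growth below 10, measured after cells in 96-well plates were exposed to a single compound concentration for 48 hours.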 Unmarked numbers belong to inactive results. Active and inactive are the calls of the source.

Assays:
Test in all cases: NCI-60 one-dose screen, 48 h (100 = growth as untreated, 0 = no growth, -100 = all killed)
Conditions in all cases: 10 µM unless noted
[1] = tested on: NCI-H23 lung
[2] = tested on: NCI-H322M lung
[3] = tested on: HOP-62 NSCLC
[4] = tested on: NCI-H460 lung
[5] = tested on: HOP-92 NSCLC
[6] = tested on: NCI-H522 lung
[7] = tested on: A549/ATCC NSCLC
[8] = tested on: 786-0 renal
[9] = tested on: DU-145 prostate
[10] = tested on: K-562 leukemia
[11] = tested on: MALME-3M melanoma
[12] = tested on: MDA-MB-231 breast
[13] = tested on: RXF 393 renal
[14] = tested on: SF-268 CNS
[15] = tested on: SF-295 CNS
[16] = tested on: SF-539 CNS
[17] = tested on: UACC-257 melanoma
[18] = tested on: M14 melanoma
[19] = tested on: NCI-H226 lung

Compound | growth [1] | growth [2] | growth [3] | growth [4] | growth [5] | growth [6] | growth [7] | growth [8] | growth [9] | growth [10] | growth [11] | growth [12] | growth [13] | growth [14] | growth [15] | growth [16] | growth [17] | growth [18] | growth [19]
CCOC(=O)c1c(C)nc2c(c1N)/C(=C/c1ccc(OC)cc1)C(=O)N2Cc1ccc(F)cc1 | -38.2% (active) | 9.93% (active) | -45.3% (active) | 2.95% (active) | -55.6% (active) | -69.6% (active) | 12% | -50.6% (active) | -90.8% (active) | 4.12% (active) | -21.3% (active) | -54.7% (active) | -78.6% (active) | -23.6% (active) | -1.56% (active) | -20.5% (active) | -52.7% (active) | -56% (active) | 
CCCCCCNc1cc(C)nc2ccc(OC)cc12 | 52.7% | 67.2% | 73.1% | 61.6% | 39.3% | 63.9% | 64.3% | 68.9% |  | 21% | 52.3% | 69.6% | 61.2% | 93.2% | 44.4% | 68.4% | 69.4% | 59.1% | 
CC(C)c1ccc(C(=O)OC(=O)c2ccc(C(C)C)cc2)cc1 | 86.4% | 88.8% |  | 96.3% | 87.8% |  | 103% | 95.8% | 119% | 74.7% | 86.3% | 116% | 98.5% | 103% | 98.9% | 108% | 105% | 94.5% | 97.9%
O=C(c1ccccc1)c1ccc(N2C(=O)C3C4c5ccccc5C(/C=C/C(=O)c5ccccn5)(c5ccccc54)C3C2=O)cc1 (stereo unspecified) | 14.2% | 74.9% | 24.3% | 6.4% (active) | 55.6% | 30.6% | 44.3% | 2.11% (active) | 21.4% | 15.9% | -18.2% (active) | -8.96% (active) | -48.5% (active) | 43.4% | 10.8% | -10.9% (active) | 43.6% | 21.3% | 
CC[C@@H](C[C@H](CCO)c1ccccc1)c1cc2ccccc2o1 | 92.7% | 92.9% | 84.4% | 100% | 96.8% | 77.5% | 84.3% | 91% | 97.9% | 77.7% | 103% | 98% | 96.9% | 91.2% | 99.5% | 104% | 96.9% | 91.9% | 
CC(=O)Nc1cccc(C2=CC(c3ccc(C)cc3)n3ncnc3N2)c1 (stereo unspecified) | 97.4% | 107% | 101% | 107% | 77.7% | 94.8% | 108% | 95% | 102% | 86.2% | 119% | 87.8% | 96.4% | 94% | 114% | 95.3% | 112% | 112% | 
C=C1C(=O)O[C@H]2[C@H]1CC/C(COC(=O)/C=C/C(=O)NCc1ccc(Cn3c(=O)sn(-c4ccccc4)c3=O)cc1)=C\CC[C@@]1(C)O[C@@H]21 | 49.7% | 89.9% |  | 91.9% | -53.7% (active) | -80.1% (active) | 80.2% | -19.1% (active) | 8.63% (active) | -0.361% (active) | -57.8% (active) | -39.9% (active) | -86.6% (active) | -6.21% (active) | 100% | -39.1% (active) | -11.4% (active) | -36% (active) | 
Clc1ccc2c(NCCCN3CCN(c4nc(N5CCOCC5)nc5ccccc45)CC3)ccnc2c1 | 73.8% | 30% | 42.6% | 4.92% (active) | 12.2% | 13% | 24% | -36% (active) | 27.1% | -46.2% (active) | -82% (active) | -34.5% (active) | -76.6% (active) | 46.7% | -46.7% (active) | -82.7% (active) | -68.3% (active) | -80.3% (active) | 
